Measured values: PubChem BioAssay AID1159580 (chemical genetic matrix, 2015)
In all, about 5,500 compounds went through this assay and about 2,000 (36%) were called active. Roughly 18% stayed inconclusive and do not appear here. No stated cut-off is given here; in the data, active means normalized growth mostly below about 0.91 (no sharp cut-off); inconclusive means no clear call, values can overlap the other calls; inactive means mostly above about 0.92. This is one part of the list.

Experiment: chemical genetic growth profiling, strain panel (AID 1159580);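 further: tested at 20 µM; growth read once vehicle control cultures reached saturation at 30 °C; 1 = growth at the plate median or of vehicle wells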
Details: S. cerevisiae deletion strains, growth OD

Measured: normalized growth

Cc1cc(=O)c2c(O)c3c(cc2o1)OC(C)(C)CC3
inactive: locus YAL013W, strain DEP1, stronger effect = lower value 1.01 | locus YBR021W, strain FUR4, stronger effect = lower value 1.07 | locus YBR229C, strain ROT2, stronger effect = lower value 1 | locus YCL029C, strain bik1, stronger effect = lower value 0.967 | locus YDL035C, strain GPR1, stronger effect = lower value 1.02 | locus YDL074C, strain BRE1, stronger effect = lower value 1.03 | locus YDL101C, strain DUN1, stronger effect = lower value 0.989 | locus YDL134C, strain PPH21, stronger effect = lower value 0.981 | locus YDL185W, strain tfp1, stronger effect = lower value 0.938 | locus YDL192W, strain arf1, stronger effect = lower value 0.965 | locus YDR101C, strain arx1, stronger effect = lower value 0.975 | locus YDR162C, strain NBP2, stronger effect = lower value 1.01 | locus YDR318W, strain mcm21, stronger effect = lower value 0.954 | locus YDR388W, stronger effect = lower value 0.966 | locus YDR502C, strain sam2, stronger effect = lower value 0.971 | locus YEL061C, strain CIN8, stronger effect = lower value 1 | locus YER110C, stronger effect = lower value 0.967 | locus YER155C, strain BEM2, stronger effect = lower value 0.995 | locus YER167W, strain BCK2, stronger effect = lower value 0.998 | locus YGL078C, strain dbp3, stronger effect = lower value 0.951 | locus YGL086W, strain mad1, stronger effect = lower value 0.983 | locus YGL248W, strain PDE1, stronger effect = lower value 1 | locus YGR078C, strain PAC10, stronger effect = lower value 0.998 | locus YGR135W, strain pre9, stronger effect = lower value 0.923 | locus YGR252W, strain gcn5, stronger effect = lower value 0.931 | locus YHR030C, strain SLT2, stronger effect = lower value 0.992 | locus YHR079C, strain IRE1 (second series), stronger effect = lower value 0.962 | locus YHR094C, strain hxt1, stronger effect = lower value 0.975 | locus YHR129C, strain ARP1, stronger effect = lower value 0.993 | locus YHR200W, strain rpn10, stronger effect = lower value 0.968 | locus YIL066C, strain RNR3, stronger effect = lower value 1.01 | locus YIL073C, strain SPO22, stronger effect = lower value 0.899 | locus YIL125W, strain kgd1, stronger effect = lower value 0.978 | locus YIR030C, strain dcg1, stronger effect = lower value 0.949 | locus YJL095W, strain BCK1, stronger effect = lower value 0.972 | locus YJL134W, strain LCB3, stronger effect = lower value 1 | locus YJL168C, strain set2, stronger effect = lower value 0.969 | locus YJL187C, strain SWE1 (second series), stronger effect = lower value 0.973 | locus YKL009W, strain mrt4, stronger effect = lower value 0.992 | locus YKL068W, stronger effect = lower value 0.976 | locus YKL085W, strain MDH1 (second series), stronger effect = lower value 1 | locus YKL085W, strain MDH1, stronger effect = lower value 1 | locus YKL190W, strain CNB1, stronger effect = lower value 1 | locus YKR001C, strain vps1, stronger effect = lower value 0.96 | locus YLR039C, strain RIC1, stronger effect = lower value 1.01 | locus YLR058C, strain SHM2, stronger effect = lower value 0.994 | locus YLR102C, strain apc9, stronger effect = lower value 0.975 | locus YLR268W, strain sec22, stronger effect = lower value 0.989 | locus YLR330W, strain CHS5, stronger effect = lower value 0.988 | locus YLR342W, strain FKS1 (second series), stronger effect = lower value 1.08 | locus YLR371W, strain rom2, stronger effect = lower value 0.95 | locus YLR418C, strain cdc73, stronger effect = lower value 0.972 | locus YML016C, strain PPZ1, stronger effect = lower value 1.01 | locus YML032C, strain rad52, stronger effect = lower value 0.963 | locus YML124C, strain tub3, stronger effect = lower value 0.971 | locus YMR078C, strain ctf18, stronger effect = lower value 0.951 | locus YMR223W, strain ubp8, stronger effect = lower value 0.959 | locus YMR263W, strain SAP30, stronger effect = lower value 0.973 | locus YMR307W, strain GAS1, stronger effect = lower value 1.21 | locus YNL067W, strain RPL9B, stronger effect = lower value 0.97 | locus YNL128W, strain TEP1, stronger effect = lower value 1 | locus YNL153C, strain GIM3, stronger effect = lower value 0.973 | locus YNL233W, strain BNI4, stronger effect = lower value 1.02 | locus YNL250W, strain rad50, stronger effect = lower value 0.967 | locus YNL271C, strain bni1, stronger effect = lower value 0.965 | locus YNL298W, strain CLA4, stronger effect = lower value 0.961 | locus YNL307C, strain MCK1, stronger effect = lower value 0.982 | locus YNL322C, strain KRE1, stronger effect = lower value 0.995 | locus YNR052C, strain pop2, stronger effect = lower value 0.949 | locus YOL012C, strain htz1 0.959 | locus YOL147C, strain pex11, stronger effect = lower value 0.967 | locus YOR061W, strain CKA2, stronger effect = lower value 1 | locus YOR069W, strain VPS5, stronger effect = lower value 0.997 | locus YOR136W, strain idh2, stronger effect = lower value 0.997 | locus YOR144C, strain elg1, stronger effect = lower value 0.973 | locus YOR184W, strain ser1, stronger effect = lower value 1 | locus YOR316C, strain cot1, stronger effect = lower value 0.964 | locus YPL055C, strain LGE1, stronger effect = lower value 1.05 | locus YPR119W, strain clb2, stronger effect = lower value 0.956 | locus YPR141C, strain kar3, stronger effect = lower value 0.946 | locus YPR163C, strain tif3, stronger effect = lower value 0.98 | locus YPR167C, strain met16, stronger effect = lower value 0.949 | strain wtn01, stronger effect = lower value 1
